p53 reactivator: qHTS assay for re-activators of p53 using a Luc reporter. hit rate 0.063% among 320,000. H1299 p53-A138V BP100-luciferase reporter, luminescence, 24 h. Potency, µM (highest dose often 92.2 µM), for inactives: at the highest dose activity change, positive = activation, hits mostly activators; note: % of control where 0% means no effect; nearly all actives have a fitted effect of over 45% in size
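H1299 (p53-null), stable ts p53-A138V + BP100-Luc; 1000 cells/well, Opti-MEM/10% FBS; cpd 4 pt, 1:5; 24 h, 37 deg C, 5% CO2; detection reagent 10 min RT; luminescence.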
SMN2 splice enh: qHTS Assay for Enhancers of SMN2 Splice Variant Expression; AID 1458, 2008; Potency, µM (doses to about 46.1 µM), for the others: at the top dose activity change, positive = activation, actives largely listed as activators; hit rate 2.8% among 210,000; HEK293 SMN2-luciferase splicing reporter, luminescence, 30-36 h; note: % of control where 0% means no effect; nearly all actives have a fitted effect of over 55% in size
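HEK293 cells carry an SMN2 […]–luciferase reporter in which exon 7 inclusion puts luciferase in frame. Cells were plated 10-12 h before compound addition, then incubated 30-36 h at 37C. ONE-Glo luminescence was read; sodium butyrate at 4.5 mM final served as control.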
FLuc counter: qHTS profiling assay for firefly luciferase inhibitor/activator using purifed enzyme and Km concentrations of substrates (counterscreen for miR-21 project); Luciferin 4-monooxygenase (Photinus pyralis), P08659; purified FLuc, Km substrates, luminescence inhibition; Potency, µM (series often up to 57.5 µM), for the others: at the top dose activity change, negative = inhibition, hits mostly inhibitors; hit rate 6.9% among 360,000;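 note: plate controls were vehicle for no effect and reference inhibitor for full effect; nearly all actives have a fitted effect of over 55% in size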
Target sequence (P08659 whole entry, looked up): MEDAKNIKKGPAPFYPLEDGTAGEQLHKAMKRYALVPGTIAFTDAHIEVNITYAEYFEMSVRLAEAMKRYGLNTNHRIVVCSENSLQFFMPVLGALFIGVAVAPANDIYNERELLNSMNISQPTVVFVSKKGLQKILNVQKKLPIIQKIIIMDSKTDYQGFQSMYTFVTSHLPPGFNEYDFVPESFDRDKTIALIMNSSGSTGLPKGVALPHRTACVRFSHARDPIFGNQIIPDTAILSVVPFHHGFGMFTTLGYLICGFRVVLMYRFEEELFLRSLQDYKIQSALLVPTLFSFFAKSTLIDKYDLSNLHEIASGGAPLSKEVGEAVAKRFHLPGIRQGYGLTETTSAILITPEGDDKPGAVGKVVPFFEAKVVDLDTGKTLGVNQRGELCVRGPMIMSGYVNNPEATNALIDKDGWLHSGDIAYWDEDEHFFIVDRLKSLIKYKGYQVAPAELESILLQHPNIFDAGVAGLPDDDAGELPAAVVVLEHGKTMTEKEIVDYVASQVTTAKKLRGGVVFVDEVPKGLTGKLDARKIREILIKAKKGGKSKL
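Purified P. pyralis luciferase (10nM final) with 10uM D-luciferin and 10uM ATP (Km levels) in 50mM Tris acetate pH 7.5, 10mM Mg acetate, 0.01% Tween-20, 0.05% BSA; qHTS 6-point titration, ~60 µM downward; luminescence read.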
NPC1 promoter act: qHTS Assay for NPC1 Promoter Activators. Huh7 NPC1 promoter luciferase reporter, 24 h. AID 485313, 2010. Potency, µM (series often up to 9.22 µM), without a hit: top-dose activation, hits mostly activators. hit rate 2.4% among 320,000; note: % of control where 0% means no effect; nearly all actives have a fitted effect of over 60% in size
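Stably transfected Huh7 (NPC1 promoter→luciferase), 1500 cells/well in Opti-MEM + 10% FBS, 2 h settle, then compound 24 h at 37 °C. Luminescence after 10 min with Amplite reagent.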
ELG1 genotoxic: qHTS screen for small molecules that induce genotoxicity in human embryonic kidney (HEK293T) cells expressing luciferase-tagged ELG1; HEK293T ELG1-luciferase reporter, luminescence, 16 h; Potency, µM (series often up to 46 µM), without a hit: at the highest dose activity change, positive = activation, most hits filed as activators; hit rate 1.3% among 330,000; note: % of control where 0% means no effect; nearly all actives have a fitted effect of over 60% in size
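Reporter readout depends on ELG1 protein level, which increases with genetic stress. After 16 hr compound exposure at 37 °C, luciferase activity was quantified using ONE-Glo.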
Rab9 prom act: qHTS Assay for Rab9 Promoter Activators; Huh7 Rab9 promoter-luciferase reporter, luminescence, 24 h; Potency, µM (top dose mostly 9.22 µM), for inactives: at the highest dose activation, negative = inhibition, most hits filed as activators; hit rate 2.8% among 320,000; AID 485297, 2010; note: % of control where 0% means no effect; nearly all actives have a fitted effect of over 60% in size
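Cells were plated at 1500 per well in reduced-serum medium with 10% FBS and left 2 h. Compound in DMSO was then added for 24 h at 37 °C. Reporter signal was read by luminescence after 10 min with luciferase detection reagent.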
Starred values were filed as active, the others as inactive; ? = inconclusive; nt = not tested or not shown; [ ] = remark or other dose. An excerpt weighted towards active compounds, which were near 7.4% of everything screened. Calls come from the whole dose curve; as a rule, active = well fitted curve in the direction sought with a large enough effect; inconclusive = small, poorly fitted or top-dose-only effect, or another doubt; inactive = no such curve, though single readings can be large; an effect the other way counts as inactive or inconclusive. Potency is the fitted concentration of half-maximal effect.

SMILES	p53 reactivator	SMN2 splice enh	FLuc counter	NPC1 promoter act	ELG1 genotoxic	Rab9 prom act
Cc1cc(C)nc(SCC(=O)N/N=C/c2ccc3c(c2)OCO3)n1	9%	nt	9.5µM*	?	?	28%
Cc1cccnc1NC(=O)Cn1nc(-c2ccccc2)oc1=S	?	3.2µM*	-7%	3.2µM*	?	1.3µM*
O=C1N=c2ccccc2=C1c1sc(NS(=O)(=O)c2ccccc2)nc1O	5%	-7%	?	2%	-1%	2%
O=C(Nc1ccccc1C(=O)O)c1ccc(NC(=O)c2ccc(Br)o2)cc1	6%	3%	?	0%	-7%	0%
CCCCOc1ccc(-c2cc(C(=O)NNC(=S)NCC)c3ccccc3n2)cc1	3%	3.2µM*	0.076µM*	?	?	?
COCCn1c(C)cc(C(=O)COC(=O)c2ccccc2Br)c1C	-4%	nt	0.095µM*	-7%	0.21µM*	-11%
COc1ccc(OC)c(CNS(=O)(=O)c2ccc(-c3coc(C)n3)cc2)c1	nt	nt	-3%	nt	nt	nt
O=C(COC(=O)Cc1ccccc1F)Nc1ccc2c(c1)OCO2	3%	10%	?	-2%	-2%	1%
COC(=O)c1ccc(CNC(=O)CCc2c[nH]c3ccccc23)cc1	-2%	nt	4%	-1%	7%	-2%
COc1ccc(-c2nnc(N(C)C(=O)C3CCCO3)s2)cc1 (centres undefined)	?	11µM*	13µM*	2.5µM*	?	2µM*
CC(=O)Oc1ccc(-c2nc(-c3cccnc3)no2)cc1	?	?	6µM*	3.5µM*	5.8µM*	?
Nc1ccc(Cl)cc1[N+](=O)[O-]	nt	-2%	nt	nt	nt	nt
CCC(=O)Nc1nc(-c2ccc3c(c2)OCCO3)cs1	?	2.5µM*	6µM*	0.5µM*	2.1µM*	3.2µM*
O=c1oc(-c2ccco2)nc2ccccc12	0%	9%	?	-11%	1%	3%
Cc1cc(C)cc(-n2c(C)cc(/C=N/NC(=O)c3ccncc3)c2C)c1	24%	-13%	-5%	-5%	4%	0%
Cc1ccc(CCN2CC(C(=O)NCCN(C)C)CC2=O)cc1 (centres undefined)	-1%	nt	-1%	1%	-4%	-3%
O=C1CN(C(=O)COc2ccc(Cl)cc2)C(c2ccccc2)c2cc(Br)ccc2N1 (centres undefined)	nt	20%	-1%	nt	nt	nt
CCOc1ccccc1N1CC(c2nc3ccccc3n2CCCOc2ccc(OC)cc2)CC1=O (centres undefined)	nt	?	13µM*	nt	nt	nt
Fc1ccccc1CSc1nnc(-c2ccccc2)o1	?	35µM*	4.8µM*	2.5µM*	8.2µM*	3.2µM*
CCOC(=O)CSc1nc2c(sc3ccccc32)c(=O)n1CCO	nt	nt	-9%	nt	nt	nt
CC(C)c1ccccc1NC(=O)CNC(C)c1ccc(F)cc1 (centres undefined)	-2%	6%	2%	1%	-6%	-1%
CN(C)/C=N/C(=S)Nc1ccc(Cl)cc1	6%	11µM*	13µM*	30%	?	?
O=C(NCc1ccc2c(c1)OCO2)c1ccc(NC(=O)C2CCCO2)cc1 (centres undefined)	-4%	19%	-4%	-3%	1%	-5%
COc1ccc2c(=O)cc(C(F)(F)C(F)(F)F)oc2c1	3%	nt	-3%	4%	0%	6%
O=C(Nc1nc2c(s1)CCCC2)C1COc2ccccc2O1 (centres undefined)	21%	0.5µM*	0.76µM*	0.56µM*	0.58µM*	0.32µM*
SMILES	p53 reactivator	SMN2 splice enh	FLuc counter	NPC1 promoter act	ELG1 genotoxic	Rab9 prom act
CCN(CC)c1nn2c(=O)c(C(=O)NCc3ccccc3Br)cnc2s1	nt	nt	2%	nt	nt	nt
CC(C)CN(c1ccccc1)S(=O)(=O)c1nnc(NC(=O)C(C)C)s1	2%	nt	1%	-2%	1%	-4%
Cc1ccc(O)c(C2=Nc3ccccc3N=C(c3cccs3)C2)c1	9%	-22%	-6%	-2%	-4%	-4%
O=C(COC(=O)c1cccs1)c1ccc2ccccc2c1	?	-20%	1.7µM*	?	?	28%
Cc1ccn2c(Nc3ccc4c(c3)OCO4)c(-c3ccccn3)nc2c1	20µM*	-91%	?	1%	?	0%
O=C(/C=C/c1ccco1)Nc1sc2c(c1C(=O)O)CCC2	?	28µM*	13µM*	3.5µM*	2%	?
CC(OC(=O)CCN=C1NS(=O)(=O)c2ccccc21)C(=O)Nc1ccccc1F (centres undefined)	2%	nt	0%	2%	0%	-8%
Cc1c(C2=CCN(S(=O)(=O)c3cccc(Cl)c3)CC2)c2ccccc2n1CC(=O)N1CCCC1	nt	-17%	-2%	nt	nt	nt
COc1ncc2nc(-c3ccccc3)c(=O)n(C[C@H]3CCCO3)c2n1	nt	9%	nt	nt	nt	nt
Oc1ccc(/C=N/Nc2nc(-c3cccnc3)nc3ccccc23)c(O)c1	19%	nt	4.8µM*	-1%	-3%	4%
CCN(CC)C(=O)CSc1nc(-c2ccc(C)cc2)nc2c1Cc1c(CO)cnc(C)c1O2	nt	nt	-8%	nt	nt	nt
COc1ccc(-c2nnc(NC(=O)c3c(OC)cccc3OC)s2)cc1	-2%	nt	?	4%	-2%	3%
Cc1ccc2[nH]c(SCC(=O)N3CCOCC3)nc2c1C	?	6.3µM*	15µM*	?	?	3.5µM*
O=C(NCc1ccccc1)c1c[nH]c2cc3c(cc2c1=O)OCCO3	11µM*	13µM*	2.4µM*	3.2µM*	?	2.5µM*
N#Cc1ccccc1OCC(=O)Nc1ccc2c(c1)OCCO2	?	nt	9.5µM*	?	?	1.4µM*
Cc1ccc(COn2c(-c3ccc(Cl)cc3)nc3ccc([N+](=O)[O-])cc32)cc1	?	?	17µM*	?	17%	?
O=C(CNC(=O)c1ccccc1F)OCc1nc2ccccc2s1	-4%	15%	17µM*	-2%	14%	4%
CC(=O)CSc1nc2ccc(Nc3nc(N4CCOCC4)nc(N4CCOCC4)n3)cc2s1	-9%	25µM*	0%	0%	-8%	-7%

Bioassay records deposited in PubChem BioAssay by National Center for Advancing Translational Sciences (NCATS).
